The campaign covered roughly 13,000 compounds. About 3,200 (25%) showed an effect of 50% or more. The list shows a part of the results.
Each compound was assayed on P. falciparum stage V gametocytes. Details: 48 h, 5 µM; inhibitor.
Set-up: BacTiter-Glo ATP luminescence viability of purified stage V gametocytes in 384-well plates, per cent inhibition versus DMSO

| Compound | % Inhibition |
| --- | --- |
| CCCNCc1ccc(-c2ccc(CN(CC3CCCO3)C(=O)COc3ccccc3Cl)cc2)nc1 (stereo not shown) [TCMDC-141542] | 45.23% |
| CC(=O)c1cccc(NC(=O)C2c3ccccc3C(=O)N(CC(C)C)C2c2cccs2)c1 (stereo not shown) [TCMDC-124756] | 54.72% |
| O=C(c1cc(C(=O)Nc2ccc(F)cc2)c(=O)n(-c2ccc(F)cc2)c1)c1cc(Cl)ccc1O [TCMDC-123626] | 8.881% |
| CN(C)CCOc1cccc(NC(=O)Nc2ccc(-c3ccccc3)cc2)c1 [TCMDC-139537] | 22.41% |
| Cc1cc(NCCc2ccccc2)nc(/N=C(\N)Nc2ccc(Cl)cc2)n1 [TCMDC-131843] | 52.3% |
| CN1CCCN(Cc2cccc(-c3ccc(NC(=O)c4ccc(Cl)cc4)cc3)c2)CC1 [TCMDC-132667] | 81.69% |
| CN1CCN(CCCN(Cc2cccc(-c3ccc(CNCCc4ccccc4)cc3)c2)C(=O)c2cccs2)CC1 [TCMDC-140568] | 106.4% |
| COc1ccccc1-c1cccc2c(NC(=O)Nc3ccc4nccc(N5CCN(C)CC5)c4c3)ccnc12 [TCMDC-139384] | -27.38% |
| O=C(/C=C/c1ccc(Cl)c(Cl)c1)NCCCCCN1CCC(c2c[nH]c3ccccc23)CC1 [TCMDC-139172] | 95.4% |
| Cc1ccc(CNC(=O)[C@H](CCCN)Nc2nc(NCC3CCCCC3)ncc2C)cc1 [TCMDC-134754] | 82.69% |
| COc1ccc(-c2cccc(NC(=O)c3ccc(C#N)cc3)c2)cc1CNC(C)C [TCMDC-132610] | 13.1% |
| O=C(Nc1ccc(C(=O)N2CCN(CCN3CCN(c4cccc(C(F)(F)F)c4)CC3)CC2)cc1)c1ccc(C(F)(F)F)cc1 [TCMDC-138148] | -21.85% |
| CC(=O)Nc1ccc(CNCCc2ccc(NC(=O)c3cc(Cl)cc(Cl)c3)cc2)cc1 [TCMDC-140678] | 2.681% |
| Cc1cc(C(=O)CN2C(=O)NC3(CCOc4ccccc43)C2=O)c(C)n1Cc1ccco1 (stereo not shown) [TCMDC-125252] | 14.93% |
| CC(C)(C)c1ccc(OCC(=O)NC2CCN(c3ccnc4cc(Cl)ccc34)C2)cc1 (stereo not drawn) [TCMDC-133670] | 64.95% |
| CN1CCN(Cc2cccc(-c3ccc4c(Nc5ccc(Oc6ccccc6)cc5)ccnc4c3)c2)CC1 [TCMDC-138476] | 95.08% |
| CN1CCN(c2cccc(-c3nnc(-c4cccc(OCC(=O)NCc5ccc(C(F)(F)F)cc5)c4)o3)c2)CC1 [TCMDC-134943] | 0.9055% |
| FC(F)(F)c1ccc2[nH]c(-c3ccc(-c4cccc(CNCCN5CCNCC5)c4)cc3)nc2c1 [TCMDC-132864] | 103.8% |
| Nc1nc(N)c2c(ccc3c2ncn3Cc2ccccc2)n1 [TCMDC-137749] | 33.84% |
| COc1ccc(CNCCc2cccs2)cc1-c1ccc(S(=O)(=O)NCCN2CCCC2)cc1 [TCMDC-132475] | 76.8% |
| COc1ccc(-c2nc3c(NCc4ccccc4)nccc3[nH]2)c(OC)c1 [TCMDC-137551] | -15.03% |
| O=S(=O)(c1cccc(F)c1)c1ccc(Nc2ncnc3cc(Br)sc23)cc1Cl [TCMDC-135626] | 18.51% |
| O=C1Nc2cccc3c2C1(CCCCCN1CC=C(c2c[nH]c4ccccc24)CC1)CCC3 (stereo not shown) [TCMDC-140570] | 20.32% |

| Compound | % Inhibition |
| --- | --- |
| CCOC(=O)c1ccc(N2CCN(c3cc(Cl)ccc3C)CC2)c(NC(=O)Nc2ccc(Cl)c(Cl)c2)c1 [TCMDC-124007] | -37.8% |
| O=C(Nc1cccc(-c2cc3ccccc3[nH]2)c1)C1CCN(Cc2ccccc2O)CC1 [TCMDC-124628] | -2.419% |
| COc1ccc(CN(C)CCCc2ccc(NC(=O)Cc3ccc4nc(-c5ccccc5)ccc4c3)cc2)cc1OC [TCMDC-131845] | 17.3% |
| Cc1cccc2[nH]c(-c3cccc(-c4ccc(NC(=O)c5cccnc5)cc4)c3)nc12 [TCMDC-136929] | -10.6% |
| COc1ccc2nccc(C(=O)NC3CCC(CCN4CCc5cc(C#N)ccc5C4)CC3)c2c1 (stereo not shown) [TCMDC-139240] | 4.839% |
| OC(CNCc1cccc(Oc2ccc(Cl)cc2)c1)c1cccc(C(F)(F)F)c1 (stereo not shown) [TCMDC-140301] | -22.32% |
| COc1ccc(S(=O)(=O)N2CCCC(C)C2)cc1N1CCN(C(=O)c2ccc([N+](=O)[O-])o2)CC1 (stereo not shown) [TCMDC-124803] | 27.68% |
| CCN(CC)CCNC(=O)c1ccc(Nc2ncc([N+](=O)[O-])c(Nc3ccccc3OC)n2)cc1 [TCMDC-138727] | 73.19% |
| CCc1cccc(OCC2CCCN(c3ccc(C(=O)NC4CC4)cn3)C2)c1 (stereo not drawn) [TCMDC-134039] | 7.857% |
| NCC1CCCN1Cc1ccc(-c2ccc(-c3nc4ccccc4[nH]3)s2)cc1 (stereo not drawn) [TCMDC-132988] | 37.26% |
| CC[C@H]1CN2CC[C@H]1C[C@H]2[C@H](O)c1ccnc2ccc(O)cc12 [TCMDC-131425] | 22.33% |
| COc1ccc(C(=O)Nc2ccc(Cl)cc2C(=O)Nc2ccncc2)cc1 [TCMDC-123739] | 84.9% |
| COc1cc(F)c2ncc(Cl)c(C(O)CN3CCC(NC(=O)c4ccc5c(c4)NC(=O)CS5)CC3)c2c1 (stereo not shown) [TCMDC-135908] | -70.28% |
| CCc1ccc(S(=O)(=O)Nc2cccc(CCN3CCC(N4CCCCC4)CC3)c2)cc1 [TCMDC-134077] | 77.96% |
| O=C(Nc1cccc(-c2nn3ccccc3c2-c2ccnc(Nc3ccc(C(=O)N4CCOCC4)cc3)n2)c1)c1c(F)cccc1F [TCMDC-135910] | -23.59% |
| COc1c(C2CCN(CCCCNC(=O)c3cc(-c4ccc(C#N)cc4)n[nH]3)CC2)ccc2c1CCCC2 [TCMDC-134659] | -32.94% |
| Cc1csc(-c2nc(NCc3cccnc3)ncc2-c2ccsc2)n1 [TCMDC-124841] | 9.704% |
| O=C(/C=C/c1ccc(Cl)c(Cl)c1)NCCCCCCN1CCN(C(=O)Nc2ccc(F)c(Cl)c2)CC1 [TCMDC-135833] | -83.03% |
| Cn1cncc1C(=O)Nc1cccc(-c2cccc(-c3nc4ccccc4[nH]3)c2)c1 [TCMDC-137054] | 26.78% |
| Cc1cc(NC(=O)Nc2ccc(Cl)cc2F)c2ccccc2n1 [TCMDC-134658] | -34.71% |
| CN(Cc1ccc(C#N)cc1)C1CCN(c2cc(NC(=O)c3cccc(F)c3)ccn2)CC1 [TCMDC-134976] | -19.78% |
| c1cc(CNCC2CCCO2)cc(-c2cccc(-c3nc4ccccc4[nH]3)c2)c1 (stereo not shown) [TCMDC-133090] | 0.6072% |
| CC(=O)N(C)c1cccc(C(=O)Nc2cccc(-c3cccc(-c4nc5ccc(C(F)(F)F)cc5[nH]4)c3)c2)c1 [TCMDC-137069] | 42.31% |

| Compound | % Inhibition |
| --- | --- |
| COc1ccc(Nc2ncc(OC)c(Nc3ccccc3C(N)=O)n2)cc1N1CCN(C)CC1 [TCMDC-134149] | 9.949% |
| COc1ccc(CN2CCC(CNCC(c3ccccc3)c3ccccc3)CC2)cc1 [TCMDC-141342] | 89.13% |
| Cc1[nH]c(C)c(-c2ccc(Oc3ccc(Cl)cc3)cc2)c(=O)c1Br [TCMDC-137420] | 17.1% |
| COc1ccc(-c2cccc(NC(=O)c3cccc(F)c3)c2)cc1CN1CCCN(C)CC1 [TCMDC-132619] | 89.96% |
| Cc1[nH]c(C)c(-c2ccc(OCc3cc(F)cc(F)c3)nc2)c(=O)c1Br [TCMDC-135683] | 58.89% |
| CC(C)(C)c1ccc(NC(=O)c2ccc(CN3CCCN(Cc4ccsc4)CC3)cc2)cc1 [TCMDC-136445] | -5.74% |
| CC(=O)Nc1ccc(CNC2Cc3ccc(-c4ccc(Cl)c(Cl)c4)cc3C2)cc1 (stereo not drawn) [TCMDC-133070] | 12.53% |
| CC(C)C1C(O)=C(c2ccc3ccccc3c2)C(=O)N1Cc1ccsc1 (stereo not shown) [TCMDC-141810] | 16.73% |
| Cc1[nH]c(C)c([N+](=O)[O-])c(=O)c1-c1ccc(Oc2ccccc2)cc1 [TCMDC-135779] | 22.46% |
| CN(C)CCN(C)Cc1ccc(-c2ccc3c(Nc4ccc(F)cc4Cl)ccnc3c2)o1 [TCMDC-138447] | 57.57% |
| CN(C)c1nc2cc(-n3cnc4cc(-c5ccc(Cl)cc5)sc4c3=O)ccc2n1CCCN1CCCCC1 [TCMDC-138925] | 34.32% |
| COc1ccc2ncc(F)c([C@@H](O)CN3CCC(NCc4cc(C#N)c5c(c4)CCO5)CC3)c2n1 [TCMDC-136078] | 86.13% |
| O=C(Nc1ccc(-c2nc3ccccc3[nH]2)cc1)c1ccc(S(=O)(=O)N2CCCCC2)cc1 [TCMDC-125834] | -22.63% |
| CNc1ccc(CNCc2cccc(-c3ccc(-c4nc5ccccc5[nH]4)cc3)c2)cc1.O=C(O)C(F)(F)F [TCMDC-132986] | 13.98% |
| O=C(Nc1ccc(N2CCNCC2)nc1)c1oc(-c2ccccc2)nc1C(F)(F)F [TCMDC-135131] | 3.26% |
| COC(=O)c1cccc(CNCc2cccc(-c3csc(-c4nc5ccccc5[nH]4)c3)c2)c1 [TCMDC-132943] | -44.21% |
| CN1CCN(CC(O)CNC(=O)Nc2ccc(Cl)cc2)CC1 (stereo not drawn) [TCMDC-134633] | 21.11% |
| O=C(CSc1ccccn1)Nc1c(F)cccc1F [TCMDC-123935] | 16.99% |
| CC(C)C[C@@H](NC(=O)NC1CCC(CCN2C3CCC2CC(OC(=O)C(CO)c2ccccc2)C3)CC1)C(O)(c1ccccc1)c1ccccc1 (stereo partly shown) [TCMDC-136459] | 3.057% |
| O=C(Nc1cccc(-c2ccc(-c3nc4ccc(C(F)(F)F)cc4[nH]3)cc2)c1)c1cnc[nH]1 [TCMDC-136938] | -50.65% |
| O=C(Nc1ccc2oc(-c3ccc(Br)cc3)nc2c1)c1ccc([N+](=O)[O-])o1 [TCMDC-123698] | 17.72% |
